# Experimental data published in paper PMC10812921, “Transcriptional Coactivator BOB1 (OBF1, OCA-B) Modulates the Specificity of DNA Recognition by the POU-Domain Factors OCT1 and OCT2 in a Monomeric Configuration”.
# Target: POU1 (OCT1 POU domain) (human, UniProt P14859 260-458)
# Test: EMSA-SELEX-seq; no BOB1; 20 mM Tris-HCl pH 7.6, 140 mM NaCl, 10% glycerol, 0.5 mM EDTA, 0.05% Triton X-100, 0.1 mg/mL BSA, 0.1 mg/mL poly(dI-dC), 5 mM DTT, room temperature, 20 min; high values mean tight binding
# Settings: protein: recombinant; dsDNA, one strand shown
# Method in brief: (§1)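 Tagged POU-domain proteins were expressed in E. coli BL21, purified under denaturing conditions and renatured. Then 30 ng was mixed with 300 ng of a PCR-amplified double-stranded random 35-nt library, with or without 28 ng coactivator protein, in 20 μL Tris–HCl pH 7.6 binding buffer for 20 min at RT. Complex bands were cut from native 6% PAGE, eluted and PCR-amplified over four rounds, then Illumina-sequenced. Binding preference is the percentage of sequenced 8-mers matching a motif pattern.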
# POU1 (OCT1 POU domain), sequence (P14859 260-458): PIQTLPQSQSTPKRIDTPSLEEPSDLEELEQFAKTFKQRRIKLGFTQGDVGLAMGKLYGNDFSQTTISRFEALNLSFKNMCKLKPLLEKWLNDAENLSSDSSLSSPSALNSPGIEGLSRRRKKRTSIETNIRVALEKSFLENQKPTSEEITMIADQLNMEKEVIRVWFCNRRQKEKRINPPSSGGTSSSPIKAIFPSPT
row,Sequence,binding signal
1,ATTGAAAT,0.257 % of ANNNNAAN 8-mers
2,AATAAAAA,0.137 % of ANNNNAAN 8-mers
3,ACTGAAAA,0.0313 % of ANNNNAAN 8-mers
4,ATAGAAAT,0.0782 % of ANNNNAAN 8-mers
5,AGACGAAT,0.0461 % of ANNNNAAN 8-mers
6,ACTGGAAG,0.021 % of ANNNNAAN 8-mers
7,ACGCTAAA,0.0305 % of ANNNNAAN 8-mers
8,AGACAAAT,0.114 % of ANNNNAAN 8-mers
9,ACCGCAAT,0.0164 % of ANNNNAAN 8-mers
10,AGTGCAAG,0.0187 % of ANNNNAAN 8-mers
11,AGTCGAAC,0.0221 % of ANNNNAAN 8-mers
12,AGGCTAAA,0.0381 % of ANNNNAAN 8-mers
13,ATATAAAT,0.16 % of ANNNNAAN 8-mers
14,ATGAGAAT,0.101 % of ANNNNAAN 8-mers
15,AGAGTAAA,0.0564 % of ANNNNAAN 8-mers
16,ATTACAAC,0.0313 % of ANNNNAAN 8-mers
17,AGCTAAAG,0.0278 % of ANNNNAAN 8-mers
18,AATTCAAG,0.101 % of ANNNNAAN 8-mers
19,AAATTAAA,0.328 % of ANNNNAAN 8-mers
20,AAATCAAG,0.098 % of ANNNNAAN 8-mers

row,Sequence,binding signal
1,ATAATAAC,0.0873 % of ANNNNAAN 8-mers
2,AGAATAAA,0.161 % of ANNNNAAN 8-mers
3,AACAAAAT,0.119 % of ANNNNAAN 8-mers
4,ATCCCAAC,0.0137 % of ANNNNAAN 8-mers
5,AGTCTAAC,0.021 % of ANNNNAAN 8-mers
6,ATGCCAAA,0.0458 % of ANNNNAAN 8-mers
7,AGAGCAAT,0.0355 % of ANNNNAAN 8-mers
8,ACTGAAAT,0.0522 % of ANNNNAAN 8-mers
9,ACCCAAAA,0.0214 % of ANNNNAAN 8-mers
10,ACTGGAAT,0.074 % of ANNNNAAN 8-mers
11,AGTCTAAT,0.147 % of ANNNNAAN 8-mers
12,AGAAGAAA,0.0507 % of ANNNNAAN 8-mers
13,AGAGTAAG,0.0305 % of ANNNNAAN 8-mers
14,AACGGAAT,0.0698 % of ANNNNAAN 8-mers
15,ACAGAAAG,0.0297 % of ANNNNAAN 8-mers
16,ACGAGAAT,0.0492 % of ANNNNAAN 8-mers
17,AGGATAAC,0.0263 % of ANNNNAAN 8-mers
18,AAATTAAT,0.415 % of ANNNNAAN 8-mers
19,ATACGAAT,0.0908 % of ANNNNAAN 8-mers

# Target: T1, POU2 (OCT2 POU domain) (human, UniProt P09086 175-386)
# T1 sequence: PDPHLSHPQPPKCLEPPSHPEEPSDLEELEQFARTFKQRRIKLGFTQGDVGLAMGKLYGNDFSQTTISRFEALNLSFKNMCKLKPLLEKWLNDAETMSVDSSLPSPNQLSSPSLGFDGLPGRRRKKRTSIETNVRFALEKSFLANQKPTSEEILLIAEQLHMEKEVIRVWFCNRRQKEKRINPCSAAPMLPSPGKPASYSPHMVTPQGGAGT
# Test: as above
# Settings: protein: recombinant; dsDNA, one strand shown
# Method in brief: as §1
row,Sequence,binding signal
1,ATTGAAAT,0.29 % of ANNNNAAN 8-mers
2,AATAAAAA,0.132 % of ANNNNAAN 8-mers
3,ACTGAAAA,0.0363 % of ANNNNAAN 8-mers
4,ATAGAAAT,0.0961 % of ANNNNAAN 8-mers
5,AGACGAAT,0.0581 % of ANNNNAAN 8-mers
6,ACTGGAAG,0.027 % of ANNNNAAN 8-mers
7,ACGCTAAA,0.0391 % of ANNNNAAN 8-mers
8,AGACAAAT,0.0748 % of ANNNNAAN 8-mers
9,ACCGCAAT,0.019 % of ANNNNAAN 8-mers
10,AGTGCAAG,0.0311 % of ANNNNAAN 8-mers
11,AGTCGAAC,0.0224 % of ANNNNAAN 8-mers
12,AGGCTAAA,0.0414 % of ANNNNAAN 8-mers
13,ATATAAAT,0.222 % of ANNNNAAN 8-mers
14,ATGAGAAT,0.134 % of ANNNNAAN 8-mers
15,AGAGTAAA,0.0386 % of ANNNNAAN 8-mers
16,ATTACAAC,0.042 % of ANNNNAAN 8-mers
17,AGCTAAAG,0.0282 % of ANNNNAAN 8-mers
18,AATTCAAG,0.0886 % of ANNNNAAN 8-mers
19,AAATTAAA,0.349 % of ANNNNAAN 8-mers
20,AAATCAAG,0.0926 % of ANNNNAAN 8-mers

row,Sequence,binding signal
1,ATAATAAC,0.101 % of ANNNNAAN 8-mers
2,AGAATAAA,0.182 % of ANNNNAAN 8-mers
3,AACAAAAT,0.0926 % of ANNNNAAN 8-mers
4,ATCCCAAC,0.0213 % of ANNNNAAN 8-mers
5,AGTCTAAC,0.0207 % of ANNNNAAN 8-mers
6,ATGCCAAA,0.0501 % of ANNNNAAN 8-mers
7,AGAGCAAT,0.0443 % of ANNNNAAN 8-mers
8,ACTGAAAT,0.0639 % of ANNNNAAN 8-mers
9,ACCCAAAA,0.015 % of ANNNNAAN 8-mers
10,ACTGGAAT,0.0765 % of ANNNNAAN 8-mers
11,AGTCTAAT,0.166 % of ANNNNAAN 8-mers
12,AGAAGAAA,0.0685 % of ANNNNAAN 8-mers
13,AGAGTAAG,0.0466 % of ANNNNAAN 8-mers
14,AACGGAAT,0.0949 % of ANNNNAAN 8-mers
15,ACAGAAAG,0.0236 % of ANNNNAAN 8-mers
16,ACGAGAAT,0.0547 % of ANNNNAAN 8-mers
17,AGGATAAC,0.0437 % of ANNNNAAN 8-mers
18,AAATTAAT,0.478 % of ANNNNAAN 8-mers
19,ATACGAAT,0.101 % of ANNNNAAN 8-mers
